Experimental findings from PubChem BioAssay (NCI) are described below.

Holding throughout (assay): NCI-60 one-dose screen, 48 h (100 = growth as untreated, 0 = no growth, -100 = all killed)
What all share (conditions): 10 µM unless noted

The subject of test [1] is HCT-15 colon.
In test [2] the test system is HT29 colon.
Test [3] deals with SNB-75 CNS.
In test [4] the test system is SNB-19 CNS.
Test [5] has as its system U251 CNS.
Test [6] concerns PC-3 prostate.
The test system of test [7] is SK-MEL-5 melanoma.
Test [8] concerns UACC-62 melanoma.
Test [9] relates to LOX IMVI melanoma.
Test [10] deals with SK-MEL-28 melanoma.
Test [11] relates to SK-MEL-2 melanoma.
The subject of test [12] is EKVX NSCLC.
In test [13] the test system is SN12C renal.
For test [14], the system named is UO-31 renal.
Test [15] concerns TK-10 renal.
The subject of test [16] is ACHN renal.
The test system of test [17] is CAKI-1 renal.
Test [18] has as its system A498 renal.
Test [19] relates to CCRF-CEM leukemia.
Test [20] deals with MOLT-4 leukemia.

The structures appear in SMILES notation. About 83,000 compounds went through this panel and 20% of them were active in at least one assay; those are over-represented in the sample as a whole.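 Single-dose data. Exposure time 48 hours. Values below 10 considered active.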 A number with no mark means an inactive call. Calls of active or inactive are those of the source.

As to `COc1ccc2c(c1)oc1c(C)c3c(c(C)c12)C(=O)N(N)C3=O`, the growth in test [1] was 41.9%; in test [2], 6.15% (active); in [3], -55.9% (active); in test [4] it was 46.2%; in test [5] it was 13.6%; in test [6] it was 54.1%. Also, the growth is 4.46% (active) in [7]; 43.6% in [8]; 43.4% in test [9]; 51% in test [10]; 93% in test [11]; 49.1% in test [12]. Besides, the growth in test [13] was 38.7%; in test [14], -45.8% (active); in test [15], -4.02% (active); in [16] it was -23.7% (active); in test [17] it was 34.2%; in test [18], -7.39% (active). For the same molecule, the growth in test [19] is 55.8%; in [20], 17.4%.
For `Cc1ccc(-n2nc3c(c(C#N)c2=O)CC(c2ccccc2[N+](=O)[O-])C([N+](=O)[O-])=C3O)cc1` (stereo not given), the growth was 84.1% in test [1]; 113% in [2]; 80.1% in test [3]; 92.3% in test [4]; 91.3% in test [5]; 88.3% in test [6]. In addition, the growth was 87.5% in test [7]; 78.3% in test [8]; 82.9% in test [9]; 98.4% in test [10]; 98.8% in [11]; 77.1% in [12]. Further, the growth in [13] is 91.8%; in test [14], 61.8%; in test [15], 115%; in test [16], 86.4%; in test [17], 77.4%; in test [18] it was 95.9%. In addition, the figures for the growth in test [19] and in [20] were 88.2% and 87.6%, respectively.
On to `C=CCn1c(-c2ccc(-c3nc4ccc(C)cc4[nH]3)cc2)n[nH]c1=S`, for which the growth in test [1] is 99.2%; in test [2], 105%; in test [3] it was 104%; in test [4], 102%; in test [5], 101%; in [6] it was 101%. Moreover, the growth in test [7] is 89.5%; in test [8] it was 95.8%; in test [9], 98.3%; in test [10] it was 100%; in test [11], 112%; in test [12], 94.5%. In addition, the growth is 96.4% in test [13]; 89.7% in [14]; 133% in [15]; 99.6% in test [16]; 93.6% in test [17]; 94.5% in test [18]. For the same molecule, the figures for the growth in [19] and in test [20] were 87.3% and 96.9%, respectively.
Regarding `Cc1ccc(-c2csc(NC(=O)CSc3nc(-c4ccccc4)cc(=O)[nH]3)n2)cc1`, the growth in test [1] was 94.5%; in [2] it was 102%; in [3], 96.1%; in test [4], 87.5%; in test [5] it was 92.2%; in [6], 86.5%. Moreover, the growth in test [7] was 87.4%; in test [8], 70%; in test [9] it was 96.5%; in test [10], 97.5%; in test [11], 89.4%; in test [12] it was 90.9%. For the same molecule, the growth in test [13] is 94.9%; in [14], 76%; in [15], 108%; in [16] it was 91.7%; in test [17], 90.7%; in [18], 97.8%. In addition, the results for the growth in [19] and in test [20] were 88.8% and 74.2%, respectively.
With `OCc1cnccc1NCCCCOc1ccc(Oc2ccccc2)cc1`, the growth in test [1] was 49.8%; in test [2], 24.6%; in test [3], 71.6%; in test [4] it was 74.6%; in test [5], 52.3%; in test [6], 56%. The growth was 15.7% in [7]; 61.5% in test [8]; 45.9% in [9]; 70.2% in [10]; 81.6% in test [11]; 50.6% in test [12]. Also, the growth is 70.7% in [13]; 49.8% in [14]; 66.1% in test [15]; 80.3% in [16]; 70.7% in [17]; 76.9% in test [18]. In addition, the results for the growth in test [19] and in test [20] were 53.9% and 45.1%, respectively.
As to `N#CC1C(C#N)C(C(=O)c2ccc(Br)cc2)N2c3ccccc3C=CC12` (stereo not given), the growth in test [1] was 23.7%; in [2], 37.4%; in [3], 12%; in test [4] it was 80.4%; in [5] it was 84.6%; in test [6], 76.8%. Moreover, the growth is 61.3% in test [7]; 63% in test [8]; 78.7% in test [9]; 95.7% in test [10]; 104% in test [11]; 63.9% in test [12]. For the same molecule, the growth in test [13] is 76.1%; in [14], 48%; in test [15] it was 106%; in test [16], 89.4%; in [17], 50.7%; in test [18], 67.7%. The results for the growth in test [19] and in [20] were 84.9% and 92.7%, respectively.
`CC(C)(C)c1cc(C=O)cc(C(C)(C)C)c1O`: the growth was 102% in test [1]; 102% in test [2]; 83.6% in test [3]; 101% in [4]; 96.3% in test [5]; 87.6% in test [6]. Moreover, the growth in test [7] is 92%; in test [8], 85.4%; in [9], 98.4%; in test [10], 111%; in [11], 96.2%; in test [12], 126%. Further, the growth in [13] was 104%; in test [14], 103%; in test [15] it was 93.2%; in [16], 105%; in test [17] it was 113%; in test [18], 105%. For the same molecule, the growth was 14.3% in [19] and 14.8% in test [20].
For the molecule `CSc1nc2sc3cccc(Cl)c3n2c(=N)c1C#N`, the growth is 111% in test [1]; 113% in test [2]; 103% in [3]; 109% in [4]; 95.6% in test [5]; 90.8% in test [6]. In addition, the growth in test [7] was 95.4%; in test [8] it was 90%; in [9] it was 93.7%; in [10], 115%; in test [11], 105%; in test [12], 90.1%. Besides, the growth in test [13] is 101%; in [14] it was 68.5%; in test [15] it was 123%; in test [16], 95%; in [17] it was 86.8%; in test [18] it was 56.2%. The growth was 86% in test [19] and 90% in [20].
As to `Cc1ccc(C(=O)/C(=C\c2ccc([N+](=O)[O-])cc2)S(=O)Cc2ccc(Cl)cc2)cc1` (stereo not given), the growth is 10.8% in test [1]; -51.1% (active) in test [2]; 75.5% in test [3]; 46.8% in [4]; 9.49% (active) in [5]; 6.38% (active) in test [6]. Moreover, the growth in test [7] was 78.5%; in test [8], 5.87% (active); in test [9], -26.5% (active); in test [10] it was 46.6%; in [11], 72.7%; in test [12], 82.4%. For the same molecule, the growth is -15.6% (active) in test [13]; 3.42% (active) in test [14]; 50.3% in test [15]; 12.7% in [16]; 59.7% in test [17]; 77.6% in [18]. The growth in test [19] is 4.88% (active); in test [20], 7.82% (active).
Take `COc1ccc(C(=O)c2cc(OC)c(OC)c(OC)c2)cc1O`: the growth is 3.56% (active) in test [1]; 14.7% in test [2]; -0.83% (active) in [3]; 28.5% in test [4]; 20.5% in test [5]; 20.4% in test [6]. Moreover, the growth in test [7] was -59.7% (active); in test [8] it was 45.2%; in [9], 15.4%; in [10], 57.6%; in test [11], 59.6%; in [12], 43.8%. The growth in [13] is 15.2%; in [14], 32.7%; in test [15] it was 65.3%; in [16], 25.6%; in test [17], 37.2%; in test [18] it was 75%. In addition, the growth in test [19] is 5.92% (active); in test [20] it was 15.4%.
As to `NS(=O)(=O)c1ccc(CCn2c(SCC(=O)c3ccc(Cl)cc3)nc3ccccc3c2=O)cc1`, the growth is 98.2% in test [1]; 102% in test [2]; 90.2% in [3]; 102% in test [4]; 109% in test [5]; 98.2% in [6]. In addition, the growth in test [7] is 104%; in [8] it was 98.9%; in test [9], 96.8%; in test [10], 113%; in test [11] it was 107%; in test [12], 98.9%. Besides, the growth in test [13] was 101%; in test [14] it was 84.5%; in test [15] it was 97.2%; in [16] it was 99.9%; in test [17] it was 89.7%; in test [18], 99.2%. Further, the growth was 97.8% in [19] and 97.6% in test [20].
Take `COc1ccc(/C=C/c2nc(Nc3ccc(Cl)cc3)c3ccccc3n2)cc1`: the growth in [1] is 34.8%; in [2] it was 48.3%; in test [3], 61.7%; in [4], 64.4%; in test [5], 45.7%; in [6], 54.5%. The growth in test [7] is 69.7%; in [8], 14.3%; in test [9], 18.4%; in test [10] it was 90.2%; in test [11] it was 89.2%; in test [12] it was 81.8%. For the same molecule, the growth in [13] was 38.5%; in test [14], 34.3%; in test [15], 70.8%; in [16] it was 49.4%; in test [17], 56.5%; in test [18], 16.6%. Moreover, the growth in test [19] was 8.06% (active); in test [20], 32.1%.
On to `COc1cc(OC)cc(C(=O)C[n+]2cccc3cc[nH]c32)c1`, for which the growth was 108% in test [1]; 97.1% in test [2]; 86.9% in [3]; 93.1% in test [4]; 102% in [5]; 96.5% in test [6]. For the same molecule, the growth was 97.3% in [7]; 89.8% in test [8]; 93.8% in test [9]; 100% in test [10]; 103% in test [11]; 98% in test [12]. Further, the growth in [13] was 87.3%; in test [14], 71.2%; in test [15] it was 118%; in [16], 101%; in [17], 89%; in test [18], 92.1%. Further, the growth in [19] was 99.2%; in test [20], 105%.
Take `O=C1c2ccccc2C(=O)c2c([N+](=O)[O-])ccc(Cl)c21`: the growth in test [1] was 75.9%; in test [2], 39.4%; in test [3], 96.4%; in [4], 99.1%; in test [5] it was 65.6%; in test [6], 82.4%. Besides, the growth in [7] is 97.9%; in test [8] it was 96.5%; in test [9], 55.4%; in [10] it was 106%; in test [11] it was 107%; in [12], 113%. Besides, the growth was 97.5% in [13]; 76.6% in test [14]; 87.6% in [15]; 85.5% in test [16]; 39.4% in [17]; 105% in [18]. Besides, the growth in test [19] was 63.2%; in test [20], 86.2%.
Consider `CCOC(=O)c1cc(C(=O)c2cc(OC)cc(OC)c2)n2ccc3ccccc3c12`, for which the growth is 100% in test [1]; 101% in [2]; -7.31% (active) in test [3]; 55.2% in test [4]; 81.8% in test [5]; 99.4% in test [6]. The growth in [7] was 100%; in test [8], 91.1%; in test [9] it was 88.9%; in test [10] it was 107%; in test [11] it was 102%; in test [12], 94.8%. The growth is 81.2% in test [13]; 95.3% in [14]; 99.8% in [15]; 84.2% in test [16]; 84.5% in test [17]; 89.3% in test [18]. Besides, the growth is 102% in test [19] and 104% in test [20].
